Assay outcomes: PubChem BioAssay, The Scripps Research Institute Molecular Screening Center
DAX1 inh-1 = inhibits human nuclear receptor DAX1; HEK293 Gal4-DAX1 luciferase reporter, luminescence; inhibition, % at 6.75 µM; actives 0.99% (n = 340,000); AID 504766;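 active = inhibition above the mean over all tested compounds plus 3 SD, cut at about 4.2% in these data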;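 also: 0% = DAX1-transfected cells with DMSO and 100% = empty-vector control cells with DMSO; inhibition shows as a rise in luminescence from relieved DAX1 repression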
Target sequence (P51843 207-470 limits assumed): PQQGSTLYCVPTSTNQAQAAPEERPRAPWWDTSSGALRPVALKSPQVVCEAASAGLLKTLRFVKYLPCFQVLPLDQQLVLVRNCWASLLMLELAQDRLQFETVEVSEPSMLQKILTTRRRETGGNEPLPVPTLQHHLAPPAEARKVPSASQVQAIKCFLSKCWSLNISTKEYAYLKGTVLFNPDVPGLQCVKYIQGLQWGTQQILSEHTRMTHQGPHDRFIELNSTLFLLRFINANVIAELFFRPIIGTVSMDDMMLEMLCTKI
ssDAF-12 act = activates DAF-12 receptor from parasite S. stercoralis. HEK293 ssDAF-12/GRIP1 lit1-tk-luc reporter, luminescence; % of 3 µM dafachronic acid response. actives 1% (n = 370,000). activation, % at 6.8 µM;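 active = activation above the mean over all tested compounds plus 3 SD, cut at about 0.9% in these data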;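 also: 0% = DMSO-only wells and 100% = 3 µM delta7-dafachronic acid wells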
hcDAF12 agonist = H. contortus DAF-12 activation, primary screen; actives 1.4% (n = 370,000); HEK293 hcDAF-12 lit1-tk-luc reporter, luminescence; 0% DMSO, 100% Δ7-dafachronic acid; AID 652067; activation, % at 6.8 µM;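 active = activation above the mean of all tested compounds plus 3 SD, cut at about 5.5% in these data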;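 also: 100% = response to 3 µM Δ7-dafachronic acid high control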
hgDAF12 agonist = activates the H. glycines DAF-12 receptor ligand-binding domain; HEK293 GAL4-hgDAF12 UAS-luciferase reporter, agonist luminescence; normalized to butyrate control; AID 687014; activation, % at 6.8 µM; actives 1.8% (n = 370,000);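 active = activation above a cutoff set at the mean of all screened compounds plus 3 SD, cut at about 10% in these data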;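 also: 0% = DMSO wells and 100% = sodium butyrate wells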
DAX1 inh-2 = DAX1 (NR0B1) inhibition, primary screen; inhibition, % at 6.8 µM; AID 652010; HEK293T StAR-luciferase reporter, SF-1/DAX-1 repression relief; actives 1.1% (n = 370,000);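 active = inhibition above the mean over all tested compounds plus 3 SD, cut at about 3.6% in these data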;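 also: 0% = DAX-1 cells with DMSO and 100% = cells lacking DAX-1 with DMSO; higher inhibition means more luminescence from relief of DAX-1 repression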
DAX1 inh confirm = NR0B1 (human) inhibition, confirmation. shares compounds with DAX1 inh-2. HEK293T StAR-promoter luciferase reporter, SF-1/DAX-1 repression. inhibition, % at 6.8 µM. actives 87% (n = 2,400);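 active = inhibition above the average of every tested compound plus 3 SD, cut at about 3.8% in these data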;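 also: 0% = DAX-1 cells with DMSO and 100% = no DAX-1 control cells with DMSO; active compounds raise luminescence by relieving repression of the StAR reporter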
SF1 mutant ctr = counter-screen for DAX1 inhibitors: nonselective inhibitors with SF-1 AF2 mutant; shares compounds with DAX1 inh-2; HEK293 StAR-luciferase, luminescence; inhibition, % at 6.8 µM; actives 78% (n = 2,400); AID 652136;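 active = inhibition above the mean of all tested compounds plus 3 SD, cut at about 3% in these data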;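 also: 0% = DAX-1 transfected cells with DMSO and 100% = cells without DAX-1 with DMSO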
LXRb hcDAF ctr = counter-screen for hcDAF-12 agonists: agonists of human LXR-beta; shares compounds with hcDAF12 agonist; HEK293 Gal4-LXR tk-luc reporter, luminescence, 24 h; normalized: DMSO 0%, positive control 100%; activation, % at 6.8 µM; 3,400 tested, under 10 active; AID 743027;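 active = mean percent activation of the reporter above a cutoff set as the average over tested compounds plus their standard deviation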
hcDAF12 ag = confirmation of H. contortus DAF-12 agonists | activation, % at 6.8 µM | HEK293 hcDAF-12 lit1-tk-luc reporter, luminescence; % of Δ7-dafachronic acid response | AID 743032 | shares compounds with hcDAF12 agonist | actives 61% (n = 3,400);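 active = mean activation across triplicate tests above the threshold derived from the earlier primary screen, cut at about 5.5% in these data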;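 also: 0% = DMSO only wells and 100% = 3 µM Δ7-dafachronic acid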
Starred values were filed as active, the others as inactive; . = no result shown. Most compounds without a hit are left out; they make up all but 4.1% or so of the library.

SMILES | DAX1 inh-1 | ssDAF-12 act | hcDAF12 agonist | hgDAF12 agonist | DAX1 inh-2 | DAX1 inh confirm | SF1 mutant ctr | LXRb hcDAF ctr | hcDAF12 ag
COc1ccc2c(c1)C1=NN(/C(C)=C/C(C)=O)C(c3cccc(F)c3)C1CC2 (stereo unspecified) | 0.7 | 0.6 | 3.3 | 2.6 | -0.6 | . | . | . | .
COC(=O)[C@@]12CCCCC3=C1N(CCC3)C(=O)[C@H]2CC(=O)N1CCCCC1 | . | -0.9 | 1.3 | 3.1 | -0.3 | . | . | . | .
CN[C@H]1C[C@H]2c3[nH]c4ccccc4c3CCN2C(=O)[C@H]1[C@H](C)O | -0.1 | 0.1 | 8.1* | 3.8 | 1.9 | . | . | 0.0 | 2.6
Cc1ccc2nc(CSc3nc(C)ccc3C#N)[nH]c2c1 | -0.1 | 1.4* | 18.8* | 18.3* | 6.0* | 15.5* | 6.2* | 2.4 | 26.3*
O=C(COc1ccc(Cl)cc1Cl)Nc1ccc(Cl)cn1 | 0.6 | 0.5 | 8.8* | 11.2* | 6.2* | 8.3* | 3.5* | 1.6 | 8.1*
Cc1ccc(-n2[nH]c(C)c(C=NC34CN5CN(CN(C5)C3)C4)c2=O)cc1C | 2.1 | -1.3 | -1.1 | 1.3 | 1.2 | . | . | . | .
Cc1cc(C)c2oc(-c3ccc(Cl)c(NC(=O)c4ccc(C#N)cc4F)c3)nc2c1 | 1.4 | 0.5 | 6.6* | 0.9 | 0.1 | . | . | 0.2 | 5.7*
Clc1ccc(OCc2nc(-c3ccncc3)no2)c(Br)c1 | 4.0 | 1.2* | 8.3* | 12.8* | 5.9* | 11.8* | 8.5* | 1.2 | 6.2*
Fc1ccc(-c2nnc(-c3ccc4ccccc4c3)o2)cc1 | 1.4 | 2.1* | 8.0* | 20.3* | 7.0* | 10.5* | 5.2* | 1.7 | 12.3*
N/C(=N\OC(=O)COc1ccccc1Cl)c1ccccn1 | 0.3 | 1.1* | 6.9* | 9.6 | 5.9* | 12.2* | 8.5* | 1.3 | 8.0*
COc1ccc(-n2c(SCC(=O)Nc3ccc(NC(C)=O)cc3)nc3c([nH]c4ccccc43)c2=O)cc1OC | 0.2 | 1.0* | 9.6* | -0.3 | -0.7 | . | . | -0.2 | 6.7*
CCN(CC)c1nc(-c2ccccc2)ncc1S(=O)(=O)c1ccc(C)cc1 | 0.5 | -1.6 | 0.1 | 0.9 | -0.5 | . | . | . | .
C/C(=N\NC(=O)c1ccc2c(c1)OCCO2)c1ccccc1 | 2.2 | 0.1 | -0.5 | 8.2 | 0.4 | . | . | . | .
C[C@@H]1/C=C/CC(=O)N[C@H](c2ccccc2)[C@H](C)/C=C/CC(=O)N[C@@H]1c1ccccc1 | . | -1.4 | -1.2 | -3.1 | -1.1 | . | . | . | .
C[C@H]1Cn2nnc(-c3ccccc3)c2Cn2c3ccccc3c(=O)n21 | . | -0.7 | -0.7 | 1.0 | -1.4 | . | . | . | .
N#Cc1cccc(NCC(=O)Nc2ccc3c(c2)OCCO3)c1 | 0.6 | 1.4* | 7.8* | 13.2* | 5.2* | 11.2* | 4.1* | 1.8 | 7.6*
O=C(Nc1ccc2c(c1)OCCO2)Nc1ccc2c(c1)OCO2 | -0.5 | 3.1* | 9.2* | 21.9* | 5.4* | 13.6* | 6.7* | 2.0 | 9.1*
O=C(N/N=C/c1ccc(Cl)cc1Cl)c1ccc2nc[nH]c2c1 | 0.2 | -0.8 | -1.4 | -0.2 | -1.3 | . | . | . | .
Cc1ccc(CSc2nc3ccncc3[nH]2)cc1 | -4.0 | 1.4* | 11.1* | 18.2* | 12.6* | 16.3* | 9.6* | 1.8 | 10.4*
Fc1ccc(CN2CCN(c3ncc(Cc4ccccc4)cn3)CC2)c(Cl)c1 | . | -2.0 | -3.7 | -5.8 | -4.6 | . | . | . | .
CC1C=CC=CCCC=CC=CC=CC=CC(OC2O[C@H](C)[C@@H](O)[C@H](N)[C@@H]2O)CC(O)C(C(=O)O)C(O)CC(=O)CC(O)C(O)CCC(O)CC(O)CC(O)CC(=O)OC(C)C(C)C1O (stereo partly specified) | . | -1.2 | -1.2 | 0.7 | -0.6 | . | . | . | .
COc1ccc(-c2nc3ccccc3s2)cc1 | -2.1 | 0.4 | 12.2* | 12.6* | 6.1* | 13.7* | 3.6* | 1.6 | 12.9*
COc1ccc(-c2cc(=O)c3c(O)c(OC)c(O)cc3o2)cc1 | -4.3 | 1.3* | 6.7* | 9.9 | 5.1* | 15.9* | 8.3* | 1.4 | 4.8
